# Measured values from PubChem BioAssay.
# “And” between values parts separate entries of the source, which are not always exact repeats. Equal values may be shown once. The source made the active and inactive calls.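 The calls were made as follows, unless noted: active = mean z-score across replicates of 1.96 or higher in either the MELAS or the Rieske mutant cell line; inactive = the rest.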
# Assays:
# [1] = tested on: Hepatitis C virus NS3 helicase; assay: HCV NS3 helicase inhibitors, primary screen, biochemical, fluorescence polarization, NIH Clinical Collection (AID 743270; call rule not given here); conditions: NS3 helicase binding to Cy5-dT15 DNA, stronger effect = higher value, concentration not given here
# [2] = molecular target: Single-stranded DNA-binding protein (Escherichia coli (strain K12)) (UniProt P0AGE0); assay: E. coli SSB displacement from DNA, counter-screen for HCV NS3 helicase inhibitor project, biochemical, fluorescence polarization, NIH Clinical Collection (AID 743271; in the data active = inhibition above about 28%); conditions: stronger effect = higher value, concentration not given here
# [3] = fluorescence interference in NS3h assay format, artefact control for HCV NS3 helicase inhibitor project, biochemical, NIH Clinical Collection (AID 743272; call rule not given here;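 also: HCV NS3 helicase with a Cy5 labelled single stranded DNA probe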); conditions: fluorescence interference counterscreen, stronger effect = lower value
# [4] = stimulators of nuclear beta-catenin in C2C12, primary screen, imaging, WNT3A-conditioned medium, mouse C2C12, NPC library (AID 1117326; in the data active = nuclear beta-catenin stimulation mostly above about 4.2%, no sharp cut-off; inactive = mostly below about 10%); conditions: stronger effect = higher value
# [5] = stimulators of insulin release from INS-1E, primary screen, cell-based, 5 mM glucose, NPC library (AID 1117329;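 active = compound raises insulin release from rat beta cells at 5 mM glucose, no numeric limit stated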); conditions: rat INS-1E insulin secretion, at 10 µM, stronger effect = higher value
# [6] = growth inhibition of GSK3B-pretreated HCT116 cells – cell-based, CellTiter-Glo, 0.2 to 20 µM (AID 1117336;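 active = compounds lowering colon cancer cell viability after pretreatment blocking the GSK3B kinase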); conditions: HCT116 viability after GSK3B inhibitor, at 20 µM, stronger effect = higher value
# [7] = inhibition of endothelial tube formation, primary screen, imaging, VEGF stimulated, CD31 staining, tube area, NPC library (AID 1117340;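 active = compound that reduces growth-factor-driven endothelial tube area in a mixed cell culture, no cutoff stated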); conditions: VEGF-stimulated ADSC/ECFC co-culture, at 10 µM, stronger effect = higher value
# [8] = glucagon-like peptide 1 release enhancers, primary assay, NCI-H716 cell line, NPC library (AID 1117341;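 active = compound raises GLP1 secretion from the human gut endocrine cells, with no numeric limit stated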); conditions: NCI-H716 cells, at 10 µM, stronger effect = higher value
# [9] = HCT116 colon cancer cell growth inhibition, primary screen, CellTiter-Glo luminescence, NPC library (AID 1117342;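 active = compounds that lower survival of HCT116 colon cancer cells in the luminescence readout, no numeric limit stated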); conditions: at 20 µM (top of the series)
# [10] = CellTiter-Glo luminescent readout of SW480 viability loss, NPC library primary (AID 1117343;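 active = compounds that lower viability of the colon cancer cells in the luminescence readout, with no numeric limit stated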); conditions: CellTiter-Glo luminescence; at 20 µM (top of the series)
# [11] = decreased DLD-1 cellular survival, CellTiter-Glo luminescent readout, NPC compound collection, primary HTS (AID 1117346;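 active = compounds that lower survival of DLD-1 colon cancer cells in the luminescence readout, no cutoff given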); conditions: DLD-1 viability, CellTiter-Glo luminescence; at 20 µM (top of the series)
# [12] = molecular target: 6-phosphogluconate dehydrogenase, decarboxylating (Homo sapiens) (UniProt P52209); assay: 6PGD enzyme inhibitors, primary screen, biochemical, human, recombinant enzyme, NADPH absorbance (AID 1159550;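 active = at least 20% inhibition of 6-phosphogluconate dehydrogenase activity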); conditions: recombinant 6PGD, NADPH absorbance 341 nm; at 10 µM; stronger effect = higher value
# [13] = differential killing of epithelial or mesenchymal cells, primary screen, imaging, PC-3E GFP, TEM4-18 mCherry, co-culture (AID 1345086;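 active = compounds killing one labelled cell type while sparing the other, by normalised counts and ratio limits, not self-fluorescent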;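 as to all read-outs here: cells exposed to compound for 72 h before imaging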;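 as to red/green cell ratio (normalised): normalised mesenchymal count divided by normalised epithelial count so high means epithelial killing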); conditions: imaging cell counts, at 1 µM; for red/green cell ratio (normalised): actives lie on both sides, counts scaled to control wells, 1 = unselective
# [14] = survival rescue of mitochondrial mutant cells in low glucose, primary screen, MELAS cybrids, Rieske KO mouse fibroblasts, CellTiter-Glo (AID 1508586);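 also: z relative to plate mean and SD of compound and empty wells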
# [15] = molecular target: NAD(+) hydrolase SARM1 (Homo sapiens) (UniProt Q6SZW1); assay: SARM1 TIR NADase inhibitors, cell lysate, NAD-Glo luminescence (AID 1508614;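 active = compound whose remaining NAD level is above about 45 nM, limit read from the data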;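 also: higher remaining NAD means stronger inhibition of SARM1 NADase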); conditions: SAM-TIR HEK293T lysate NADase, at 1 µM, stronger effect = higher value
# [16] = molecular target: Mitogen-activated protein kinase 7 (Homo sapiens) (UniProt Q13164); assay: ERK5 transactivation activators in reporter cells, primary screen, cell-based, HTS (AID 1508626;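 active = luciferase signal above three times the same-plate solvent-only control wells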;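 also: luciferase driven by Gal4-ERK5 fusion binding five Gal4 sites before minimal TATA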); conditions: HeLa Gal4-ERK5 transactivation, 18 h, at 5 µM, stronger effect = higher value
# [17] = sensitizers of A549 cells to miR-34 induction, primary screen, imaging, A549 dox-inducible miR-34, nuclei and caspase counts (AID 1347080;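 active = compounds whose cell count with miR-34 switched on is under 0.7 times the count with it off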); conditions: A549 miR-34 inducible, Hoechst nuclei count, 48 h
# [18] = tested on: F380Y; assay: modulators of BK channel variants, profiling panel, selectivity assay, cell-based, U2OS BacMam, thallium flux, beta subunits (AID 1259406;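 active = thallium flux through the channel raised or lowered by more than 3 SD from vehicle-only wells, actives on both sides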;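 also: initial slope of Thallos dye fluorescence rise after thallium is added; log ratio against the mean of 0.3% DMSO vehicle wells on the same plate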); conditions: at 30 µM
# [19] = tested on: F380Y/beta2Delta; assay: as above; conditions: at 30 µM
# [20] = molecular target: Calcium-activated potassium channel subunit alpha-1 (Homo sapiens) + Leucine-rich repeat-containing protein 26 (Homo sapiens) (UniProt Q12791+Q2I0M4); assay: as above; conditions: F380Y/Slo1WT/gamma1, at 30 µM
# [21] = measured here: epithelial PC-3E GFP cell survival
# [22] = measured here: mesenchymal TEM4-18 mCherry cell survival
# [23] = MELAS cybrid survival, CellTiter-Glo 48 h, stronger effect = higher value
# [24] = Rieske KO mouse fibroblast survival, CellTiter-Glo 72 h
# Chain of Mitogen-activated protein kinase 7 (Homo sapiens) (Q13164 whole entry, looked up, the tested form may be a part): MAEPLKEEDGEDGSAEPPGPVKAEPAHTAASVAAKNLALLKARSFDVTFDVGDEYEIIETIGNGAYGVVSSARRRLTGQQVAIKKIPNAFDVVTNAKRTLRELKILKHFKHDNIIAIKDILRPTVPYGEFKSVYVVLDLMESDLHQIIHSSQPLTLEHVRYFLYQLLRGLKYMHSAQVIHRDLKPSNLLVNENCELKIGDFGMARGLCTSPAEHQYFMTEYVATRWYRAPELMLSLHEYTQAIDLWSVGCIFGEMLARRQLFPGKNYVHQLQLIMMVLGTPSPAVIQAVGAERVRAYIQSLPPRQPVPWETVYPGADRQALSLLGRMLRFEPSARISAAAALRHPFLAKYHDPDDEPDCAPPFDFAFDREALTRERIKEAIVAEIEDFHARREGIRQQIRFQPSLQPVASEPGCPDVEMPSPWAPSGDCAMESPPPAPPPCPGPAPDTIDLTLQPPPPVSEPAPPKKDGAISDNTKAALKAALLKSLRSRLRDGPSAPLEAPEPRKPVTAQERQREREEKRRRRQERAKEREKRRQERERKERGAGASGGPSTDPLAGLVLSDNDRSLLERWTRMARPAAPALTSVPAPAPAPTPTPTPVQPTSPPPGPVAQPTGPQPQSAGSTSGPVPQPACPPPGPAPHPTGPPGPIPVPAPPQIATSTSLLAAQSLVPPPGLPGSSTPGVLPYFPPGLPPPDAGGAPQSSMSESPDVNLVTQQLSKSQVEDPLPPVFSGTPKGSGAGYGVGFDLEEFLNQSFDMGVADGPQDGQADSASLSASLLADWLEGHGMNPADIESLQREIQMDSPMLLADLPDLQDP
# Chain of NAD(+) hydrolase SARM1 (Homo sapiens) (Q6SZW1 whole entry, looked up, the tested form may be a part): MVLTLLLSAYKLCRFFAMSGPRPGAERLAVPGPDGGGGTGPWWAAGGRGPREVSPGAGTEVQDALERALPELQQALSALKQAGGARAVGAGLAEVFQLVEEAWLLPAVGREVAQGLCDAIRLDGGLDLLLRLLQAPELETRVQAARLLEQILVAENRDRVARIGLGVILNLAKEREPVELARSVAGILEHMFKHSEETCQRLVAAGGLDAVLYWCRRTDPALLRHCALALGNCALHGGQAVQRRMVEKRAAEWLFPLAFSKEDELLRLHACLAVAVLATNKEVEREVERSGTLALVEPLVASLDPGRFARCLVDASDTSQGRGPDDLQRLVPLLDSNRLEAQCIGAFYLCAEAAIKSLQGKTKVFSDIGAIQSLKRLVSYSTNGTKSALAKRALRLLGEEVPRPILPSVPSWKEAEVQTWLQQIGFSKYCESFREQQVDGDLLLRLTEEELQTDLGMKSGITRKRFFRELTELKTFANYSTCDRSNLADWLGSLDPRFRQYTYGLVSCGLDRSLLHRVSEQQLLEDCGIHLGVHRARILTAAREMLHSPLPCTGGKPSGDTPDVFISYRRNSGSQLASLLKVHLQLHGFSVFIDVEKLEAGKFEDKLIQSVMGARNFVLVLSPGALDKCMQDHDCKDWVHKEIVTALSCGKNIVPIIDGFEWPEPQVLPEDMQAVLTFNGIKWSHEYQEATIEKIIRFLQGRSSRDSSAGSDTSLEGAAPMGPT
# Chain of 6-phosphogluconate dehydrogenase, decarboxylating (Homo sapiens) (P52209 whole entry, looked up): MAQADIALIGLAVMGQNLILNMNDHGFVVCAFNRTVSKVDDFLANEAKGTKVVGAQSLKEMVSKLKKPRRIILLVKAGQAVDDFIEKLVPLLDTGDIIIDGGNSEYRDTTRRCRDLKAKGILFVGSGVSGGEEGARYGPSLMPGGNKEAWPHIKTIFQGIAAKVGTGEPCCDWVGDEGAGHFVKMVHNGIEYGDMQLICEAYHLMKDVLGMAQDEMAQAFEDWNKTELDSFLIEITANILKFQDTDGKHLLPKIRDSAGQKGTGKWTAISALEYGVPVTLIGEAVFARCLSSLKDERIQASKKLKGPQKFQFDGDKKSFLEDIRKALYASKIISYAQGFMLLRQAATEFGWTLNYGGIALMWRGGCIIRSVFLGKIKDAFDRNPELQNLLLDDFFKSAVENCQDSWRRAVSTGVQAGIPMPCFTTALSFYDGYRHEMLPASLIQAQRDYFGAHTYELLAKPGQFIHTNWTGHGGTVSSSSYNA
# Chain of Calcium-activated potassium channel subunit alpha-1 (Homo sapiens) + Leucine-rich repeat-containing protein 26 (Homo sapiens) (Q2I0M4 whole entry, looked up, one chain of several): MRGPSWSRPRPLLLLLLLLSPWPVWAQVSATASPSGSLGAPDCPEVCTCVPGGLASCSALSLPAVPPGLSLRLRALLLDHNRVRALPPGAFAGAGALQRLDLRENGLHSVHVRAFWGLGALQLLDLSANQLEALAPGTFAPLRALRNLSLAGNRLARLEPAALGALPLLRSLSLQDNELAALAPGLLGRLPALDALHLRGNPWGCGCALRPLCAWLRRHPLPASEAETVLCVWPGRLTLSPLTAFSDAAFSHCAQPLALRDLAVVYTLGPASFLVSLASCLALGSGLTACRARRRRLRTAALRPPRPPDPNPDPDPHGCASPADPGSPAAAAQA
structure (smiles),measurement,setting,value
Nc1nc2ccc(OC(F)(F)F)cc2s1,inhibition,[1],-5.94% (inactive)
same,inhibition,[2],-0.87% (inactive)
same,fluorescence ratio,[3],0.87 (inactive)
same,nuclear beta-catenin stimulation,[4]; at 10 µM,0.7% (inactive)
same,nuclear beta-catenin stimulation,"[4]; stimulation, at 2 µM",-0.8%
same,insulin secretion stimulation,[5],-2.4% (inactive)
same,viability decrease,[6],32.5% (inactive)
same,tube area decrease,[7],34% (inactive)
same,GLP1 secretion stimulation,[8],0.6% (inactive)
same,inhibition of viability,[9],21.7% (inactive)
same,viability decrease (inhibition),[10],88.8% (active)
same,viability decrease (inhibition),[11],47.1% (inactive)
same,inhibition,[12],2.66% (inactive)
same,red/green cell ratio (normalised),[13],1.07 (inactive)
same,normalised cell number,[13]; [21],1.04
same,normalised cell number,[13]; [22],1.11
same,z-score,[14]; [23],0.0258 (inactive) and 0.56 (inactive) and -1.11 (inactive)
same,z-score,[14]; [24],0.111 and -0.202 and -1.33
same,remaining NAD,[15],10 nM (inactive)
CCOC(=O)N1CCC(=C2c3ccc(Cl)cc3CCc3cccnc32)CC1,inhibition,[1],-3.56% (inactive)
same,inhibition,[2],6.83% (inactive)
same,fluorescence ratio,[3],0.9 (inactive)
same,nuclear beta-catenin stimulation,[4]; at 10 µM,1.8% (inactive)
same,nuclear beta-catenin stimulation,"[4]; stimulation, at 2 µM",1%
same,insulin secretion stimulation,[5],6.9% (inactive)
same,viability decrease,[6],94.1% (active)
same,tube area decrease,[7],39.2% (inactive)
same,GLP1 secretion stimulation,[8],14.3% (inactive)
same,inhibition of viability,[9],98.8% (active)
same,viability decrease (inhibition),[10],94% (active)
same,viability decrease (inhibition),[11],97.2% (active)
same,inhibition,[12],4.3% (inactive)
same,red/green cell ratio (normalised),[13],1.35 (inactive)
same,normalised cell number,[13]; [21],0.99
same,normalised cell number,[13]; [22],1.34
same,z-score,[14]; [23],-0.418 (inactive) and -1.77 (inactive) and -2.01 (inactive)
same,z-score,[14]; [24],0.823 and 1.1 and 0.356
same,remaining NAD,[15],10 nM (inactive)
same,luciferase signal,[16],48 AU (inactive)
CCn1cc(C(=O)O)c(=O)c2cc(F)c(N3CCNCC3)cc21,nuclear beta-catenin stimulation,[4]; at 10 µM,0.1% (inactive)
same,nuclear beta-catenin stimulation,"[4]; stimulation, at 2 µM",-1.2%
same,insulin secretion stimulation,[5],1.1% (inactive)
same,viability decrease,[6],13.9% (inactive)
same,tube area decrease,[7],-4.6% (inactive)
same,GLP1 secretion stimulation,[8],4.3% (inactive)
same,inhibition of viability,[9],4.5% (inactive)
same,viability decrease (inhibition),[10],-12% (inactive)
same,viability decrease (inhibition),[11],-0.1% (inactive)
same,inhibition,[12],-0.111% (inactive)
same,red/green cell ratio (normalised),[13],1.22 (inactive) and 1.14 (inactive)
same,normalised cell number,[13]; [21],0.92 and 1.12
same,normalised cell number,[13]; [22],1.13 and 1.28
same,fold change,"[17]; stronger effect = lower value, cell number ratio, induced over uninduced",0.843 (inactive) and 0.881 (inactive) and 0.867 (inactive)
same,fold change,[17]; measured here: relative caspase fold change +Dox/-Dox,1.43 and 1.17
same,cell count,"[17]; measured here: total cells with miR-34 induction, stronger effect = lower value",7840 and 11600 and 9850
same,cell count,[17]; measured here: total cells without miR-34 induction,9310 and 13200 and 11400
same,z-score,[14]; [23],1.33 (inactive) and -0.232 (inactive)
same,z-score,[14]; [24],-0.144 and -0.221
same,remaining NAD,[15],10 nM (inactive)
same,luciferase signal,[16],56 AU (inactive)
O=c1n(CCCN2CCN(c3cccc(Cl)c3)CC2)nc2ccccn12,inhibition,[1],-6.73% (inactive)
same,inhibition,[2],-2.41% (inactive)
same,fluorescence ratio,[3],0.97 (inactive)
same,nuclear beta-catenin stimulation,[4]; at 10 µM,4.5% (inactive)
same,nuclear beta-catenin stimulation,"[4]; stimulation, at 2 µM",0.2%
same,insulin secretion stimulation,[5],-0.1% (inactive)
same,viability decrease,[6],-48.7% (inactive)
same,tube area decrease,[7],4.5% (inactive)
same,GLP1 secretion stimulation,[8],0.4% (inactive)
same,inhibition of viability,[9],16.6% (inactive)
same,viability decrease (inhibition),[10],9.9% (inactive)
same,viability decrease (inhibition),[11],2.2% (inactive)
same,inhibition,[12],-5.67% (inactive)
same,red/green cell ratio (normalised),[13],1.12 (inactive)
same,normalised cell number,[13]; [21],1.02
same,normalised cell number,[13]; [22],1.14
same,z-score,[14]; [23],0.0745 (inactive)
same,z-score,[14]; [24],-0.0668
same,remaining NAD,[15],10 nM (inactive)
same,luciferase signal,[16],72 AU (inactive)
same,log fold change Tl+ flux,[18],0.0157 (inactive)
same,log fold change Tl+ flux,[19],0.035 (inactive)
same,log fold change Tl+ flux,[20],0.0319 (inactive)
CNC(=O)Oc1ccc2c(c1)[C@]1(C)CCN(C)[C@@H]1N2C,nuclear beta-catenin stimulation,[4]; at 10 µM,-0.4% (inactive)
same,nuclear beta-catenin stimulation,"[4]; stimulation, at 2 µM",0%
same,insulin secretion stimulation,[5],5% (inactive)
same,viability decrease,[6],5% (inactive)
same,tube area decrease,[7],-23.5% (inactive)
same,GLP1 secretion stimulation,[8],3.8% (inactive)
same,inhibition of viability,[9],23.3% (inactive)
same,viability decrease (inhibition),[10],38.9% (inactive)
same,viability decrease (inhibition),[11],0.2% (inactive)
same,inhibition,[12],-7.09% (inactive) and -14.3% (inactive) and -6.98% (inactive)
same,red/green cell ratio (normalised),[13],0.96 (inactive)
same,normalised cell number,[13]; [21],1.03
same,normalised cell number,[13]; [22],1
same,z-score,[14]; [23],-0.485 (inactive) and 0.886 (inactive)
same,z-score,[14]; [24],-0.245 and 0.787
same,remaining NAD,[15],10 nM (inactive)
same,luciferase signal,[16],40 AU (inactive)
